Data as given in the supplement of paper PMC7411640.
Structures can show the parent of a compound that is named as a salt.

Test system: MDA-MB-468
Assay: phospho-S6 immunofluorescence (DAPI-normalised), per-plate z-score; higher = higher phospho-S6 signal (less pathway suppression)
Settings: co-treatment: lapatinib 1 uM; 24 h
Description: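 GPCR-targeted compound library (MedChemExpress HY-L006) tested on MDA-MB-468 PTEN-null TNBC cells in 384-well plates at 0.1, 1 or 10 uM, combined with vehicle, GDC0941 450 nM or lapatinib 1 uM, for 24 h. Phospho-S6 (S240/244) immunofluorescence normalised to DAPI and expressed as a per-plate z-score; values are the mean of biological triplicates.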

| Compound | phospho-S6 immunofluorescence (z-score) |
| --- | --- |
| CNc1nc(NCc2ccc(NS(C)(=O)=O)cc2Cl)cc(-c2ccccn2)n1 (compound 10 µM) | -5.07 |
| CC(C)[C@H](NC(=O)[C@H](CCCN=C(N)N)NC(=O)[C@@H](N)CC(=O)O)C(=O)N[C@@H](Cc1ccc(O)cc1)C(=O)N[C@H](C(=O)N[C@@H](Cc1cnc[nH]1)C(=O)N1CCC[C@H]1C(=O)N[C@@H](Cc1ccccc1)C(=O)O)C(C)C [Angiotensin II 5-valine] (compound 10 µM) | 0.49 |
| O=C(c1ccc(OCCCc2c[nH]cn2)cc1)C1CC1 [Ciproxifan (maleate)] (compound 10 µM) | -0.62 |
| O=C(O)COCCN1CCN(C(c2ccccc2)c2ccc(Cl)cc2)CC1 (stereo not drawn) [Cetirizine (dihydrochloride)] (compound 10 µM) | 0.74 |
| COCCc1ccc(OCC(O)CNC(C)C)cc1 (stereo not drawn) [Metoprolol (Succinate)] (compound 10 µM) | -0.38 |
| CCCCCCOc1nsnc1C1=CCCN(C)C1 [Xanomeline (oxalate)] (compound 10 µM) | -0.5 |
| COc1cc2nc(N3CCN(C(=O)C4CCCO4)CC3)nc(N)c2cc1OC (stereo not drawn) [Terazosin (hydrochloride dihydrate)] (compound 10 µM) | 0.9 |
| CC(=O)N[C@H](Cc1ccc2ccccc2c1)C(=O)N[C@H](Cc1ccc(Cl)cc1)C(=O)N[C@H](Cc1cccnc1)C(=O)N[C@@H](CO)C(=O)N(C)[C@@H](Cc1ccc(O)cc1)C(=O)N[C@H](CC(N)=O)C(=O)N[C@@H](CC(C)C)C(=O)N[C@@H](CCCCNC(C)C)C(=O)N1CCC[C@H]1C(=O)N[C@H](C)C(N)=O [Abarelix] (compound 10 µM) | 0.65 |
| CN(C)CCCN1c2ccccc2Sc2ccc(C(F)(F)F)cc21 [Triflupromazine (hydrochloride)] (compound 10 µM) | -2.74 |
| COc1ccc(CCN2CCN(CCCc3ccccc3)CC2)cc1OC [SA4503 (dihydrochloride)] (compound 10 µM) | -0.13 |
| Cc1cc2c(cc1CC(=O)c1sccc1S(=O)(=O)Nc1onc(C)c1Cl)OCO2 [Sitaxsentan (sodium)] (compound 10 µM) | 0.35 |
| O=C(N[C@@H]1CC[C@@H](c2cccc(F)c2F)CN(CC(F)(F)F)C1=O)N1CCC(n2c(=O)[nH]c3ncccc32)CC1 (compound 10 µM) | 0.53 |
| O=C(c1ccc(F)cc1)N1CCC[C@H](c2nc(-c3ccc(F)cc3)no2)C1 (compound 10 µM) | -3.29 |
| OC[C@H]1O[C@@H](n2cnc3c(N[C@@H]4CCc5ccccc54)ncnc32)[C@H](O)[C@@H]1O (compound 10 µM) | 0.89 |
| O=C(O[C@@H]1C[C@@H]2C[C@H]3C[C@H](C1)N2CC3=O)c1c[nH]c2ccccc12 [Dolasetron (Mesylate hydrate)] (compound 10 µM) | -0.24 |
| CN1CCN2c3c(cccc31)[C@@H]1CN(CCCC(=O)c3ccc(F)cc3)CC[C@@H]12 [lumateperone (Tosylate)] (compound 10 µM) | -3.22 |
| Cc1c(CC(=O)O)c2cccnc2n1Cc1ccc(S(C)(=O)=O)cc1C(F)(F)F [Fevipiprant] (compound 10 µM) | -1.74 |
| CC(C(=O)Nc1cc(C#N)ccc1CCCC(=O)O)c1ccc(F)c2ccccc12 (stereo not drawn) (compound 10 µM) | -2.8 |
| Fc1ccc(-c2cncc(CN3CCN(c4cccc5c4OCCO5)CC3)c2)cc1 [Adoprazine] (compound 10 µM) | -1.05 |
| CCc1nc2c(C)nc(C)cc2n1-c1ccc(CCNC(=O)NS(=O)(=O)c2ccc(C)cc2)cc1 [Grapiprant] (compound 10 µM) | -0.15 |
| CCc1nn(CCCN2CCN(c3cccc(Cl)c3)CC2)c(=O)n1CCOc1ccccc1 [Nefazodone (hydrochloride)] (compound 10 µM) | -2.37 |
| NC1=NCC2c3ccccc3Cc3ccccc3N12 (stereo not drawn) [Epinastine] (compound 10 µM) | -0.81 |
| O=C(NCCCN1CCC2(CC1)OCc1ccccc12)[C@H]1CCCN1Cc1ccccc1 (compound 10 µM) | -1.57 |
| O=C(O)CCCN1CCC(O[C@@H](c2ccc(Cl)cc2)c2ccccn2)CC1 [Bepotastine (Beslilate)] (compound 10 µM) | -0.17 |
| CCCCC[C@H](O)/C=C/[C@H]1[C@H](O)CC(=O)[C@@H]1C/C=C\CCCC(=O)O [Prostaglandin E2] (compound 10 µM) | 1.46 |
| O=C(O)Cn1c2c(c3cc(F)ccc31)CN(C(=O)c1cccc3ccccc13)CC2 [Setipiprant] (compound 10 µM) | 0.74 |
| OCCOCCN1CCN(C2=Nc3ccccc3Sc3ccccc32)CC1 [Quetiapine] (compound 10 µM) | -0.32 |
| Oc1cc2c(cc1O)C(c1ccccc1)CNCC2 (stereo not drawn) (compound 10 µM) | 0.35 |
